From PubChem BioAssay
Activity calls are given as the source filed them.

How the values were obtained:
[1] = target: Albumin (Bos taurus) (UniProt P02769); test: bovine serum albumin binders on microarray, profiling panel, artefact control for SMM control protein annotation, biochemical, small-molecule microarray, Alexa647 label, 635/667 nm fluorescence (AID 1118); conditions: BSA-A647 binding, fluorescence 635 nm, higher = more signal;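 also: score merges 667 nm emission intensity and signal-to-noise per printed compound spot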
Sequence of Albumin (Bos taurus) (P02769 whole entry, looked up): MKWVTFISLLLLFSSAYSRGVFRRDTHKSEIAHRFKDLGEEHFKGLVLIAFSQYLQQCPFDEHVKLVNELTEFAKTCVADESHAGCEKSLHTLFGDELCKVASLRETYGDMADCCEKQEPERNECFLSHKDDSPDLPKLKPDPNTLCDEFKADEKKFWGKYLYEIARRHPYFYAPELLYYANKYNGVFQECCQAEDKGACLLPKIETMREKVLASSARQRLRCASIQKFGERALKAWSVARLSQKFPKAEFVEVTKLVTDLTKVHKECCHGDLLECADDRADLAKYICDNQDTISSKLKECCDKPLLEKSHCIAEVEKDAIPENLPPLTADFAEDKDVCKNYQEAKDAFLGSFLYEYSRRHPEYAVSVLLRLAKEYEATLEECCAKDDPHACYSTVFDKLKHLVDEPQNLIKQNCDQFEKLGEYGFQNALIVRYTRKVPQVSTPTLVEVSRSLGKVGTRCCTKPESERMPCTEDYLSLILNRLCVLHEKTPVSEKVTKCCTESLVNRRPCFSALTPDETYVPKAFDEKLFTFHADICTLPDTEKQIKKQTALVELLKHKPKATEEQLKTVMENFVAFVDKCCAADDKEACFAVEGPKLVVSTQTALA

[2] = small-molecule microarray binders of probe aXIP, primary screen, biochemical, NeuroSMM set, 635/667 nm fluorescence (AID 1119); conditions: higher = more signal, called active from +8 up or from −8 down;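 also: probe is the protein aXip251-270 applied at 1 µg/mL to compound-printed slides; binding of probe to printed compounds measured as 667 nm fluorescence plus signal to noise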
[3] = small-molecule binders of probe aNOTCH3, primary screen, biochemical, small-molecule microarray, 635/667 nm fluorescence (AID 1120); conditions: higher = more signal;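 also: probe is a biotin-tagged antibody raised against NOTCH3 rather than NOTCH3 protein; score merges spot fluorescence near 667 nm with spot signal to noise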
[4] = small-molecule binders of probe aNOTCH2, primary screen, biochemical, small-molecule microarray, 635/667 nm fluorescence (AID 1121); conditions: higher = more signal;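 also: score merges feature fluorescence read at 667 nm with its signal to noise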
[5] = target: Carbonic anhydrase 2 (Homo sapiens) (UniProt P00918); test: CAII small-molecule binders, profiling panel, biochemical, small-molecule microarray, Alexa647-labelled CAII (AID 1122); conditions: CAII-A647 binding fluorescence, higher = more signal
[6] = COS7 lysate on small-molecule microarray, probe aHis, 635 nm (AID 1123); conditions: COS7 cell lysate, fluorescence, higher = more signal;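 also: z-score combines 667nm fluorescence intensity with signal-to-noise per printed compound spot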
[7] = compound binding in COS7 lysate, probe aLAP1, primary screen, cell lysate, small-molecule microarray (AID 1124); conditions: probe aLAP1, fluorescence, higher = more signal;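 also: lysate comes from COS7 cells expressing LAP1 and is applied at 0.3 µg/mL; score merges spot fluorescence near 667 nm with signal-to-noise over triplicate slides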
[8] = test system: Sam68 (KHDRBS1); test: Sam68 small-molecule binders, primary screen, biochemical, small-molecule microarray, 635 nm fluorescence (AID 1125); conditions: small-molecule microarray binding, higher = more signal;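 also: score merges 667 nm channel intensity with signal to noise over triplicate slides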
[9] = test system: Chordin-like protein 2 (CHRDL2); test: CHRDL2 small-molecule binders, primary screen, biochemical, small-molecule microarray, 635 nm fluorescence (AID 1126); conditions: small-molecule microarray binding, fluorescence 635 nm; higher = more signal;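 also: printed compound slides probed with Chrdl2 protein at 4 µg/mL for 1 h at 4 C; score merges 667 nm emission intensity with signal to noise over three replicate slides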
[10] = target: Concanavalin-A (Canavalia ensiformis) (UniProt P02866); test: ConA small-molecule binders, primary screen, artefact control for SMM control protein annotation, biochemical, small-molecule microarray, Alexa647 label, 635 nm (AID 1127); conditions: ConA-A647 binding fluorescence, higher = more signal;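 also: z combines 667 nm emission intensity with signal-to-noise across three replicate slides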
Sequence of Concanavalin-A (Canavalia ensiformis) (P02866 whole entry, looked up): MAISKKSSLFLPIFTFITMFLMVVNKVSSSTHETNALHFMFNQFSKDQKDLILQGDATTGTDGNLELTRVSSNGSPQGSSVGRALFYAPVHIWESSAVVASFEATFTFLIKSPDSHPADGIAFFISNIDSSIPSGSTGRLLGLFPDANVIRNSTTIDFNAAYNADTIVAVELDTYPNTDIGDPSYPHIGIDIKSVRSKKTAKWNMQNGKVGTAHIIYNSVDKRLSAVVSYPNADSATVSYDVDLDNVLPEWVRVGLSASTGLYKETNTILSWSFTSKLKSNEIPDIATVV

[N-]=[N+]=NCc1ccccc1[C@H]1OC(c2ccc(OCCCO)cc2)=N[C@@]1(Cc1ccccc1)C(=O)NCCN1CCOCC1
composite z-score [1]: 0.985
composite Z-score [2]: 0.0851 (inactive)
composite z-score [3]: 0.576
composite z-score [4]: -0.0531
composite z-score [5]: 0.696
composite z-score [6]: 2.61
composite z-score [7]: 0.961
composite z-score [8]: 1.3
composite z-score [9]: 0.104
composite z-score [10]: 1.12

CCCC=C(CCC)[C@@H](NS(=O)(=O)c1cccc2cccnc12)c1ccc(-c2ccccc2)cc1
composite z-score [1]: 0.723
composite Z-score [2]: 0.339 (inactive)
composite z-score [3]: 0.438
composite z-score [4]: -0.0581
composite z-score [5]: 0.666
composite z-score [6]: 2.88
composite z-score [7]: 0.0607
composite z-score [8]: 1.31
composite z-score [9]: -0.677
composite z-score [10]: 1.14

CC(C)(C)OC(=O)CC[C@]12N=C(c3ccc(OCCCO)cc3)O[C@H]1c1ccccc1N(Cc1ccccc1)C2=O
composite z-score [1]: 0.0468
composite Z-score [2]: 2.86 (inactive)
composite z-score [3]: 0.0525
composite z-score [4]: -0.0456
composite z-score [5]: 0.557
composite z-score [6]: 2.39
composite z-score [7]: 0.504
composite z-score [8]: 1.3
composite z-score [9]: 0.581
composite z-score [10]: 0.995

COc1cc(NN2C(C(O)c3ccccc3)C=CC3C(=O)N(C)C(=O)C32)cc(OC)c1OC (stereo not given)
composite z-score [1]: 0.566
composite Z-score [2]: 1.13 (inactive)
composite z-score [3]: 0.12
composite z-score [4]: -0.0817
composite z-score [5]: 0.781
composite z-score [6]: 1.73
composite z-score [7]: 0.481
composite z-score [8]: 1.3
composite z-score [9]: -0.179
composite z-score [10]: 0.659

NC(=O)NCC#Cc1ccc2c(c1)[C@]1(C(=O)N2)[C@H](C(=O)N2CCN(c3ncccn3)CC2)[C@H]2C(=O)O[C@H](c3ccccc3)[C@H](c3ccccc3)N2[C@@H]1c1ccc(OCCO)cc1
composite z-score [1]: 0.003
composite Z-score [2]: 0.17 (inactive)
composite z-score [3]: 0.127
composite z-score [4]: -0.084
composite z-score [5]: 0.236
composite z-score [6]: 0.944
composite z-score [7]: 0.241
composite z-score [8]: 0.982
composite z-score [9]: 0.106
composite z-score [10]: 0.972

COC(=O)C(CC#Cc1ccc2c(c1)[C@]1(C(=O)N2)[C@H](c2ccc(O)cc2)N2[C@H](c3ccccc3)[C@H](c3ccccc3)OC(=O)[C@H]2[C@@H]1C(=O)N1CCCCCCC1)C(=O)OC
composite z-score [1]: 0.631
composite Z-score [2]: 1.71 (inactive)
composite z-score [3]: 1.29
composite z-score [4]: -0.0586
composite z-score [5]: 0.816
composite z-score [6]: 2.46
composite z-score [7]: 1.18
composite z-score [8]: 1.29
composite z-score [9]: 1.13
composite z-score [10]: 1.14

C=C(COC)/C(=C/C[C@H](OC(C)=O)c1cccc(OCCO)c1)c1cnc2ccccc2c1
composite z-score [1]: 0.497
composite Z-score [2]: 0.0575 (inactive)
composite z-score [3]: 0.0556
composite z-score [4]: -0.0817
composite z-score [5]: 0.917
composite z-score [6]: 0.109
composite z-score [7]: 0.267
composite z-score [8]: 1.24
composite z-score [9]: 1.35
composite z-score [10]: 1.05

O=C1O[C@H](c2ccccc2)[C@H](c2ccccc2)N2[C@H]1[C@@H](C(=O)O)[C@]1(C(=O)Nc3ccc(C#CC4(O)CCCCCC4)cc31)[C@H]2c1ccc(O)cc1
composite z-score [1]: 0.143
composite Z-score [2]: 0.25 (inactive)
composite z-score [3]: -0.15
composite z-score [4]: -0.0999
composite z-score [5]: 0.811
composite z-score [6]: 0.609
composite z-score [7]: 0.0189
composite z-score [8]: 0.553
composite z-score [9]: 0.224
composite z-score [10]: 0.437

C=C(/C(=C/C[C@@H](OC(C)=O)c1ccc(OCCO)cc1)c1cc(C(=O)OC)ccc1OC)C(C)C
composite z-score [1]: 0.296
composite Z-score [2]: 0.185 (inactive)
composite z-score [3]: -0.0417
composite z-score [4]: -0.127
composite z-score [5]: 0.735
composite z-score [6]: 0.303
composite z-score [7]: 1.2
composite z-score [8]: 0.938
composite z-score [9]: -0.137
composite z-score [10]: 0.697

NC(=O)[C@H]1[C@@H]2C(=O)O[C@@H](c3ccccc3)[C@@H](c3ccccc3)N2[C@@H](c2ccc(O)cc2)[C@]12C(=O)Nc1ccccc12
composite z-score [1]: 0.295
composite Z-score [2]: 0.355 (inactive)
composite z-score [3]: -0.307
composite z-score [4]: -0.173
composite z-score [5]: 0.769
composite z-score [6]: -0.115
composite z-score [7]: 0.0182
composite z-score [8]: -0.783
composite z-score [9]: -1.22
composite z-score [10]: -0.411

COCCOC(=O)N1C(=O)[C@@]2(c3cc(C#CCC(C(=O)OC)C(=O)OC)ccc31)[C@H](c1ccc(OCCO)cc1)N1[C@H](c3ccccc3)[C@H](c3ccccc3)OC(=O)[C@H]1[C@@H]2C(=O)Nc1nc2ccccc2s1
composite z-score [1]: -0.86
composite Z-score [2]: 0.575 (inactive)
composite z-score [3]: -0.0077
composite z-score [4]: 0.15
composite z-score [5]: 0.405
composite z-score [6]: 0.221
composite z-score [7]: -0.157
composite z-score [8]: 1.31
composite z-score [9]: 0.219
composite z-score [10]: 1.11

CC(C)OC(=O)CC(=O)CC(O)c1ccc([N+](=O)[O-])cc1 (stereo not given)
composite z-score [1]: 0.169
composite Z-score [2]: -0.314 (inactive)
composite z-score [3]: -0.0413
composite z-score [4]: 0.0215
composite z-score [5]: 0.152
composite z-score [6]: 0.666
composite z-score [7]: 0.447
composite z-score [8]: 0.543
composite z-score [9]: -1.23
composite z-score [10]: -0.122

CN1C(=O)C2C(C1=O)C1C=C(CCCO)C2C(C2CC2)N1Cc1cc2c(cc1Br)OCO2 (stereo not given)
composite z-score [1]: 0.984
composite Z-score [2]: 1.32 (inactive)
composite z-score [3]: 0.201
composite z-score [4]: -0.0097
composite z-score [5]: 0.756
composite z-score [6]: 2.63
composite z-score [7]: 1.25
composite z-score [8]: 1.18
composite z-score [9]: 0.0995
composite z-score [10]: 0.738

CCCNC(=O)[C@@]1(C)c2ccccc2C(=O)N(Cc2ccccc2)[C@H]1c1ccc(CO)cc1
composite z-score [1]: 0.0799
composite Z-score [2]: 2.55 (inactive)
composite z-score [3]: -0.128
composite z-score [4]: 0.0313
composite z-score [5]: 0.71
composite z-score [6]: 2.68
composite z-score [7]: 0.931
composite z-score [8]: 0.526
composite z-score [9]: -1.13
composite z-score [10]: 0.657

CCCCNC(=O)c1ccc(C#C[Si](C(C)C)(C(C)C)C(C)C)c(OC(C)=O)c1
composite z-score [1]: -0.154
composite Z-score [2]: 0.168 (inactive)
composite z-score [3]: 0.089
composite z-score [4]: -0.117
composite z-score [5]: 0.925
composite z-score [6]: 0.1
composite z-score [7]: -0.18
composite z-score [8]: 0.823
composite z-score [9]: 1.33
composite z-score [10]: 0.94

CN(C)C(=O)[C@@]1(Cc2ccccc2)COC(c2ccc(OCCCO)cc2)=N1
composite z-score [1]: 0.66
composite Z-score [2]: -0.655 (inactive)
composite z-score [3]: -0.507
composite z-score [4]: -0.308
composite z-score [5]: 0.541
composite z-score [6]: 2.86
composite z-score [7]: 0.178
composite z-score [8]: 0.581
composite z-score [9]: 0.26
composite z-score [10]: 0.113

CCCCCCCCCCC(O)C1C=CC2C(=O)N(c3ccccc3)C(=O)C2N1Nc1ccccc1F (stereo not given)
composite z-score [1]: 0.524
composite Z-score [2]: -0.105 (inactive)
composite z-score [3]: -0.0242
composite z-score [4]: -0.171
composite z-score [5]: 0.208
composite z-score [6]: 1.5
composite z-score [7]: 0.344
composite z-score [8]: 0.233
composite z-score [9]: -1.13
composite z-score [10]: 0.17

CC(C)C(=C=CC[C@@H](O)c1cccc(OCCO)c1)C[C@@H](O)c1ccccn1
composite z-score [1]: 0.0608
composite Z-score [2]: -0.259 (inactive)
composite z-score [3]: -0.0362
composite z-score [4]: -0.123
composite z-score [5]: 0.26
composite z-score [6]: -0.293
composite z-score [7]: 0.726
composite z-score [8]: -0.228
composite z-score [9]: -0.377
composite z-score [10]: -0.155

C#C[C@@H](CC)O[Si](C#CCCCC#N)(C(C)C)C(C)C
composite z-score [1]: 0.202
composite Z-score [2]: -0.608 (inactive)
composite z-score [3]: -0.0391
composite z-score [4]: -0.174
composite z-score [5]: 0.797
composite z-score [6]: 1.59
composite z-score [7]: -0.252
composite z-score [8]: 0.441
composite z-score [9]: 0.106
composite z-score [10]: -0.193

CC(C)C(=C=CC[C@@H](O)c1cccc(OCCO)c1)C[C@@H](O)COCc1ccccc1
composite z-score [1]: 0.15
composite Z-score [2]: -1.39 (inactive)
composite z-score [3]: -0.0708
composite z-score [4]: -0.0865
composite z-score [5]: 0.763
composite z-score [6]: 0.75
composite z-score [7]: 0.102
composite z-score [8]: -0.0876
composite z-score [9]: -0.456
composite z-score [10]: 0.346

COCCOC(=O)N1C(=O)[C@@]2(c3ccccc31)[C@H](c1ccccc1OCCO)N1[C@H](c3ccccc3)[C@H](c3ccccc3)OC(=O)[C@H]1[C@@H]2C(N)=O
composite z-score [1]: 0.856
composite Z-score [2]: 1.26 (inactive)
composite z-score [3]: -0.0324
composite z-score [4]: -0.181
composite z-score [5]: 0.565
composite z-score [6]: 2.36
composite z-score [7]: 1.01
composite z-score [8]: 1.3
composite z-score [9]: 0.651
composite z-score [10]: 1.18
